# Laboratory results reported in the supplement of paper PMC6555819.
# Experiments:
# Test in all cases: PBM binding z-score (relative to random genomic background probes); higher = stronger binding; sequences stand for … in GC…GCGATTGACAGCGTAGAATGAAGG
# [1] = test system: RARb homodimer (NR concentration 270 nM)
# Outline: (§1)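 Binding z-scores were set against random background probes. The data came from custom Agilent 4×180K protein-binding microarrays carrying double-stranded probes with 34-nt variable regions, incubated 1 h with ligand-free nuclear receptor dimers. Partner-specific antibodies detected binding, and scanned fluorescence was regression-normalized.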
# [2] = test system: RARg:RXRa (NR concentration 270 nM, RXRa partner concentration 90 nM)
# Outline: as §1
# [3] = test system: RARg homodimer (NR concentration 270 nM)
# Outline: as §1
# [4] = test system: RXRa DBDmut IVT, anti-RXR (DBD mutation: RXRa K156A/R161A, NR concentration 90 nM)
# Outline: as §1
# [5] = test system: RXRa homodimer (NR concentration 180 nM)
# Outline: as §1
# [6] = test system: THRa:RXRa (NR concentration 90 nM, RXRa partner concentration 90 nM)
# Outline: as §1
# [7] = test system: THRa homodimer (NR concentration 90 nM)
# Outline: as §1
# [8] = test system: VDR homodimer (NR concentration 270 nM)
# Outline: as §1
Sequence,PBM binding z-score [1],PBM binding z-score [2],PBM binding z-score [3],PBM binding z-score [4],PBM binding z-score [5],PBM binding z-score [6],PBM binding z-score [7],PBM binding z-score [8]
GCTAGCAGACCATTTGGGTCACTCAATGACGGGC,1.42,0.72,0.826,-0.303,0.514,1.38,0.434,-0.19
GGAACGAAGGCATTCGAGTTGATAGCATGGCGAT,-0.976,-0.479,-0.164,-0.552,-0.562,0.655,-1.68,-0.0499
TCAATTAGTTGATTAGGGCAACCGAAACAGCGGA,0.454,0.298,0.178,0.983,0.591,0.541,0.0743,0.229
CCTTACGAGTCACTGACAGGTTATAGCATTTGGA,1.23,1.22,0.808,0.998,0.893,0.852,0.813,0.964
TCTCGGAGGACACGAAGGTCAGAGCTTTCCAGAG,3.78,2.79,3.63,0.904,1.69,2.87,0.784,1.03
TCATATAGGTAAAGGTGAACGTCGAACGATATGA,1.73,1.71,1.52,0.894,2.17,1.5,-0.0395,-0.239
ACAGACAGGTGAGTGAAGTTAACTCAGCTGGACG,-0.414,-0.0567,0.156,-0.397,0.359,-0.189,-1.01,-0.612
TCATATAGGTAAACAGGTGACAGTCCGTAAGTTA,0.765,0.72,0.419,1.37,1.12,0.614,0.354,0.168
ATCGAAAGGTCGAAGGTGTGTATACCCACCCGAA,2.15,3.83,3.73,0.844,4.12,1.6,-0.397,0.639
ATCGATAGGTCGTGAGGTGAGTATACAGAAAGGC,1.39,2.16,1.84,0.0211,2.15,2.47,1.33,0.361
TCTTTTAGATCAACAGGAGGTTAAGAAAGATCGA,0.623,1.24,0.914,1.31,1.48,1.08,-0.0396,-0.0983
TCTATTAGTTGATGGGCAACCGACGAGTCCGTTT,-0.181,-0.125,-0.0889,1.49,0.101,-0.425,0.00181,0.831
TCTTGTAGATCAACAGCAGGTTAAGAAAGATCGA,0.0548,0.165,-0.0185,0.681,0.512,0.308,-0.504,-0.471
TCTGCTAGGTCAACGATGGTCAGCTACTCTGCTA,3.48,4.25,5.24,0.833,2.64,3.04,0.776,-0.337
ACTATTAGTTGAGACGGGGGCAACCGATAGGTTG,1.92,2.03,1.77,1.55,1.42,3.01,1.12,1.98
ATACCAAGGTGATCGTGAGGTCGTTGAGACTAAC,1.66,2.25,0.747,0.611,1.66,3.4,2.38,2.82
